Screening data (PubChem BioAssay)
Rows were chosen to be rich in hits. Some 3.2% of all compounds tested hit in one or more screens of this group.
FMDV inh – blocks foot and mouth disease virus; FMDV antiviral cell-based qHTS; Potency, µM (series often up to 57.9 µM), for inactives: at the highest dose activity change, negative = inhibition, hits mostly inhibitors; 410,000 tested, 1.2% active; calls by dose curve; tested in HEK293T cells; further: read-out not given here; nearly all actives have a fitted effect of over 45% in size
Lassa entry inh – blocks Lassa virus binding to or entry into cells; 300,000 tested, 1.2% active; Potency, µM (series often up to 37.9 µM), for inactives: at the top dose activity change, negative = inhibition, actives largely listed as inhibitors; Lassa virus pseudotype entry inhibition, cell reporter; calls by dose curve; tested in HEK293 cells; further: nearly all actives have a fitted effect of over 50% in size
VACV Venus inh – vaccinia inhibition (Venus reporter). Vaccinia virus Venus reporter expression, fluorescence. Potency, µM (series often up to 36.5 µM), for inactives: at the highest dose activity change, negative = inhibition, usual class: inhibitors. 330,000 tested, 0.46% active; calls by dose curve; tested in A549 cells; further: nearly all actives have a fitted effect of over 30% in size
VACV mCherry inh – vaccinia inhibition (mCherry reporter); Vaccinia virus mCherry reporter infection, fluorescence; Potency, µM (doses to about 36.5 µM), for inactives: at the highest dose activity change, negative = inhibition, hits mostly inhibitors; 310,000 tested, 0.63% active; calls by dose curve; tested in A549 cells; further: nearly all actives have a fitted effect of over 35% in size
MARV entry inh – blocks Marburg virus binding to or entry into cells | Marburg virus pseudotyped entry inhibition, cell reporter | Potency, µM (doses to about 37.8 µM), inactives show top-dose activity change, negative = inhibition, hits mostly inhibitors | 300,000 tested, 1.8% active | AID 540276; calls by dose curve; tested in HEK293 cells
* hit, by the source's call; i = inactive; ? = inconclusive; · = not tested or not shown; ! = not active in a repeat; [ ] = remark or other dose. On the % scale 0 is the no-effect control and ±100 the full control effect; potency means the concentration at half of the fitted maximal effect.

SMILES	FMDV inh	Lassa entry inh	VACV Venus inh	VACV mCherry inh	MARV entry inh
CN1CCN(/N=C/c2ccc(N(c3ccccc3)c3ccccc3)cc2)CC1	?	0.631µM*	-23.4%	-22.2%	1.26µM*
CCCOc1ccc2cc(-c3ccccn3)c(=O)oc2c1	10µM*	2.82µM*	-18.0%	i	1.78µM*
C=CCC[C@H](Cc1ccc(F)cc1)C(=O)OC[C@@H](Cc1c[nH]c2ccccc12)NC(=O)[C@@H](CC=C)CC(=O)N(CCO)Cc1ccccc1	?	·	11.2µM*	12.6µM*	·
O=C(NNC(=S)Nc1ccc(F)cc1)C1CC1c1ccc(Cl)cc1 (configuration not stated)	-16.1%	0.411µM*	-19.0%	-21.0%	0.2%
OC(CNC1CCCCC1)C(F)(F)F (configuration not stated)	5.8%	10.2%[46.1 µM]	-19.1%	i	1.7%[46.1 µM]
CC(=O)NN=C1CCC(c2ccccc2)CC1 (configuration not stated)	-13.6%	1.0%	-18.9%	-8.4%	4.3%
COc1cc(-c2coc3c(C(=O)NCc4ccc(N(C)C)cc4)cccc23)ccc1O	33.3%	·	-15.5%	i	·
CC(=Nc1ccccc1N)c1c(C)cc(=O)n(O)c1O	21.5%	·	·	·	·
Cc1ccc(C(=O)Nc2nc(C)c(C(=O)Nc3ccc4c(c3)CCC4)s2)cc1	32.1%	?	-28.7%	i	1.12µM*
Cc1ccc(CN2CCOc3ccc(CN4CCC(Oc5cccnc5)CC4)cc3C2)o1	-16.3%	·	-7.7%	-10.1%	·
COCCCNC(=O)CCCn1c(=O)c2cccn2c2ccccc21	-9.8%	3.0%[46.1 µM]	-8.6%	-4.5%	·
CC1(C(=O)NS(=O)(=O)c2cccc(F)c2)CCN1C(=O)c1cccc(F)c1 (configuration not stated)	-0.2%	·	2.6%	11.8%	·
Cc1cccc(NC(=O)c2ccc3ccccc3n2)c1C	8.6%	10µM*	-10.3%	-4.6%	?
S=c1[nH]nc(-c2ccccc2)n1/N=C/c1ccc(-c2ccccc2Cl)o1	0.0%	0.82µM*	12.4%	?	0.708µM*
COc1ccc(NC(=O)C2CC23CCN(Cc2cccc4ncccc24)CC3)cc1Cl (configuration not stated)	-18.3%	·	-14.3%	-18.0%	·
O=C(Nc1ccc2c(c1)N(C1CCCC1)C(=O)c1ccccc1S2)c1ccc(F)cc1	-27.2%	?	-9.1%	0.3%	·
CC(=O)N1CCc2c(sc(NC(=O)C3CCCN3S(=O)(=O)c3cccs3)c2C(N)=O)C1 (configuration not stated)	28.2µM*	1.7%	-10.8%	i	13.5%
CC(=O)c1ccc(NC(=O)C(C)OC(=O)/C=C/c2ccco2)cc1 (configuration not stated)	-10.2%	?	-24.9%	-23.8%	11.2µM*
COc1ccc(C(=O)N/N=C(\c2ccccc2)c2ccccn2)cc1	-33.3%	?	?	2.24µM*	9.2µM*
Cc1ccc(C(=O)OCC(=O)Nc2ccccc2)cc1NC(=O)c1ccco1	23.0%	5.8%	·	·	1.1%
C=C1C=C(C(F)F)n2ncc(C(=O)NCc3ccc(OC)cc3)c2N1	·	·	-11.1%	0.6%	·
CN(C(=O)Nc1ccccc1)C1CCS(=O)(=O)C1 (configuration not stated)	-2.5%	2.9%	-8.1%	·	7.2%[46.1 µM]
N#C/C(=C\c1cccc([N+](=O)[O-])c1)c1nnc2n1CCCCC2	-14.6%	-9.8%	-13.3%	-13.0%	?
COc1ccccc1-c1nc(SCC(=O)N2CCC(C(N)=O)CC2)n[nH]1	10.7%	9.2%	-0.1%	-11.1%	?
CCOC(=O)c1c(NC(=O)COC(=O)Cn2cnc3ccccc32)sc(C)c1C	-6.4%	16.7%	?	10µM*	-8.3%
SMILES	FMDV inh	Lassa entry inh	VACV Venus inh	VACV mCherry inh	MARV entry inh
CC(C)CN(C)c1ccc(/C=C2\C=Cc3ccccc32)cc1	·	·	-28.3%	-28.7%	·
N/C(=C\c1ccccc1)c1ccncc1	·	·	15.2%	48.0%	·
Cc1ccc(C)c2nc3sc(C(=O)O)cc3cc12	15.4%	4.1%[46.1 µM]	1.2%	i	?
Nc1c(C(=O)NCc2ccco2)c2nc3ccccc3nc2n1CCc1ccc(F)cc1	?	-15.0%	-24.7%	?	?
CC1CCC2(C(=O)O)CCC3(C)C(=CCC4C3(C)CCC3[C@@]4(C)CC(O)C(O)[C@@]3(C)CO)C2C1C (some centres not stated)	-5.1%	·	1.5%	-1.0%	·
COc1ccc(CC(=O)Nc2cccc(/C(C)=N/NC(=O)c3cccc([N+](=O)[O-])c3)c2)cc1	-24.2%	11.2µM*	-15.8%	-3.9%	?
O=C(C=Cc1ccc2c(c1)OCO2)C1CC1	46.0%	·	-3.7%	-0.3%	·
COc1ccc(CC(=O)Nc2cc(C)ccn2)cc1	61.4%	6.5%	·	·	1.5%
COc1cccc(NC(=O)c2ccc3c(c2)OCCO3)c1	-42.9%	1.12µM*	0.7%	0.0%	?
O=C1C=C(NCc2ccccc2)c2ccccc2C1=O	-16.3%	?	11.2µM*	?	?
CC(=O)/C=C\c1cn(-c2ncc(C(F)(F)F)cc2Cl)c2ccccc12	31.6µM*	?	-29.2%	·	?
CO/N=C/c1ccc(N2CCN(C(=O)c3ccc(Cl)cc3Cl)CC2)c([N+](=O)[O-])c1	12.6µM*	?	·	·	?
O=C(Cc1ccc(NC(=O)C2CCCN(C(=O)CCc3ccccc3)C2)cc1)Nc1cccc(C(=O)N2CCCC2)c1 (configuration not stated)	?	·	-12.1%	?	·
CCc1cc(C(=O)N2CCN(c3ncccn3)CC2)sc1C	-17.1%	?	-28.3%	-21.7%	?
CNCCC(Oc1ccccc1C)c1ccccc1 (configuration not stated)	·	?	·	·	14.1µM*
COc1ccc(S(=O)CC(=O)Nc2ccc(Cl)cc2Cl)cc1 (configuration not stated)	-9.8%	2.1%	0.2%	-11.9%	?
COc1ccc(CCNC(=O)/C(C#N)=C/c2cccc(OCc3ccccc3)c2)cc1OC	28.2µM*	-19.0%	-21.5%	-12.9%	?
N#CC1=C(N)N2C(=C(C#N)C1c1ccc(Br)cc1)Nc1ccccc12 (configuration not stated)	?	?	·	·	9.2µM*
COc1cccc(C(=O)NC(C)c2cccc3ccccc23)c1OC (configuration not stated)	-6.7%	?	-1.0%	-5.1%	5.62µM*
Cc1ccc([N+](=O)[O-])cc1	-0.5%	·	-6.3%	i	·
COc1cccc(C(=O)Nc2ccc3nc(SCCOc4ccccc4)sc3c2)c1	0.0%	-9.5%[46.1 µM]	-8.8%	-8.3%	-8.1%[46.1 µM]
COc1ccccc1-c1cc(C(F)(F)F)nc(S(=O)(=O)CCCC(=O)NC(C)C)n1	8.91µM*	?	-9.7%	-8.2%	?
CC(C)(C)OC(=O)N[C@@H](Cc1ccccc1)c1nnc(SCC(N)=O)o1	-0.3%	·	·	·	·
Cc1ccc(N(C)S(=O)(=O)c2ccc(-c3cnc(C4CC4)o3)cc2)cc1	-8.7%	1.41µM*	-21.5%	?	·
CCCCn1c(N)c(N(CCC(C)C)C(=O)COC(=O)Cc2ccc(Cl)cc2)c(=O)[nH]c1=O	-28.1%	?	-10.9%	-8.7%	12.6µM*
O=C(C1CCCN(S(=O)(=O)c2cccc3nonc23)C1)N1CCN(c2cccc(Cl)c2)CC1 (configuration not stated)	-7.6%	4.9%[46.1 µM]	-12.1%	-8.2%	23.1µM*!
CCc1cccc(NC(=O)c2ccc(CNS(=O)(=O)c3ccc4c(c3)C(C)(C)C(=O)N4C)cc2)c1	22.4µM*	?	-18.5%	-17.1%	·
COc1ccc(NC(=O)c2cccc(S(=O)(=O)N(C)c3ccccc3)c2)cn1	35.5µM*	?	-14.3%	-24.8%	-29.7%
